This note sets out measurements from the antibiotic and cytotoxicity screens of Wong et al. (2023).

Hit rate of the full screen: of about 39,000 compounds, about 1,500 (3.8%) were called active. The sample holds actives, similar compounds and a random draw of the others, so the mix is not that of the screen.

This assay relates to HSkMC (human skeletal muscle cells). Nature of the assay: cytotoxicity call (relative viability < 0.9). To be noted: 10 µM.
With `COc1ccc(CN(C)C[C@H]2Oc3c(NC(=O)C4CCOCC4)cccc3C(=O)N([C@H](C)CO)C[C@@H]2C)cc1`, the cytotoxicity call is “inactive”.

Take `C[C@H]1CN([C@@H](C)CO)C(=O)c2cc(-c3cccnc3)cnc2O[C@@H]1CN(C)Cc1ccc(-c2ccccc2)cc1`: the cytotoxicity call was “inactive”. Take `C[C@]12CC[C@@H]3[C@]4(C=C[C@@]5(C=C4C(=O)C4CCCCC4)C[C@@H](O)CC[C@]35C)[C@@H]1CC[C@@]2(O)CN1CCC(n2c(=O)[nH]c3ccccc32)CC1`: the cytotoxicity call is “inactive”. In the case of `C[C@H]1CCCCO[C@H](CN(C)CC2CC2)[C@@H](C)CN([C@@H](C)CO)C(=O)c2cc(NC(=O)c3ccccc3)ccc2O1`, the cytotoxicity call is “inactive”. On to `C[C@H]1CN([C@@H](C)CO)C(=O)c2cc(NC(=O)C3CCCCC3)ccc2O[C@@H]1CN(C)Cc1ccc(-c2ccccc2)cc1`, for which the cytotoxicity call is “inactive”.

On to `Oc1ccc(F)c2ccccc12`, for which the cytotoxicity call is “inactive”. Next, `CCS(=O)(=O)N1C[C@]2(CN(C2)C(=O)Nc2c(noc2C)C)c2c(n(c3cc(ccc23)OC)C)[C@H]1CO`: “inactive”. For `C[C@@H]1CCCCO[C@H](CN(C)CC2CCCCC2)[C@H](C)CN([C@@H](C)CO)C(=O)c2cc(NS(=O)(=O)c3ccc(Cl)cc3)ccc2O1`, the cytotoxicity call is “active”.

As to `Cc1nnn2c1COC[C@H](CNCC(C)C)C2`, the cytotoxicity call is “inactive”. Consider `C[C@@H]1CN([C@@H](C)CO)C(=O)c2cc(NC(=O)c3ccccc3)ccc2O[C@@H](C)CCCCO[C@H]1CN(C)C(=O)c1ccccc1`, for which the cytotoxicity call was “inactive”. In the case of `C[C@H]1CN([C@@H](C)CO)C(=O)Cc2cc(NC(=O)Nc3ccccc3)ccc2O[C@@H]1CN(C)Cc1ccc(Cl)c(Cl)c1`, the cytotoxicity call was “active”. Consider `O=C1C=CC(=O)N1`, for which the cytotoxicity call was “active”. For the compound `Cc1noc(C)c1NC(=O)N(C)C[C@@H]1OCCCC[C@@H](C)Oc2ccc(NC(=O)CCCCCC(=O)Nc3ccccc3N)cc2C(=O)N([C@H](C)CO)C[C@@H]1C`, the cytotoxicity call was “inactive”. Under `C[C@@H]1CCCCO[C@@H](CN(C)C(=O)Nc2cccc3ccccc23)[C@H](C)CN([C@@H](C)CO)C(=O)c2cc(NS(=O)(=O)c3ccc(F)cc3)ccc2O1` stands “inactive”; under `COc1ccc(NC(=O)Nc2ccc3c(c2)CC(=O)N([C@@H](C)CO)C[C@@H](C)[C@@H](CN(C)Cc2ccc(Oc4ccccc4)cc2)O3)cc1`, “inactive”. In the case of `CCCCn1c(-c2ccccc2)nc(-c2ccccc2)c1CN(Cc1ccc2c(c1)OCO2)Cc1ccc2c(c1)OCO2`, the cytotoxicity call is “inactive”. With `CN1C(=O)c2cc(NC(=O)Cc3cccs3)ccc2OC[C@@H]2O[C@H](CC(=O)NCCc3ccncc3)CC[C@H]21`, the cytotoxicity call was “inactive”.

Consider `CC(=O)N1CCO[C@H]2CCN(C(=O)c3cn(C)cn3)C[C@H]21`, for which the cytotoxicity call was “inactive”. In the case of `C=CCN(Cc1ccccc1)C(=O)[C@@H]1N(CCOCCO)C(=O)[C@@H]2[C@H](C(=O)O)[C@@H]3C=C[C@@]21O3`, the cytotoxicity call is “inactive”.

With `Cn1nnc(NCc2ccccc2)n1`, the cytotoxicity call is “inactive”.

As for `C[C@@H]1CN([C@@H](C)CO)C(=O)c2cc(NS(=O)(=O)c3ccc(F)cc3)ccc2O[C@@H](C)CCCCO[C@@H]1CN(C)C(=O)Nc1cccc2ccccc12`, the cytotoxicity call is “inactive”. Consider `C[C@@H]1CN([C@H](C)CO)C(=O)c2cccc(NC(=O)c3cnccn3)c2O[C@@H]1CN(C)CC1CCCCC1`, for which the cytotoxicity call was “inactive”. As for `C[C@@H]1CN([C@@H](C)CO)C(=O)Cc2cc(NC(=O)Nc3ccc(C(F)(F)F)cc3)ccc2O[C@@H]1CN(C)Cc1ccc(C(F)(F)F)cc1`, the cytotoxicity call is “active”. Consider `C[C@@H]1CCCCO[C@@H](CN(C)Cc2ccc(C(F)(F)F)cc2)[C@@H](C)CN([C@H](C)CO)C(=O)c2cc(NC(=O)Nc3ccc(C(F)(F)F)cc3)ccc2O1`, for which the cytotoxicity call is “inactive”. Turning to `COc1ccc(S(=O)(=O)Nc2ccc3c(c2)C(=O)N([C@@H](C)CO)C[C@@H](C)[C@@H](CN(C)C(=O)Nc2ccccc2)OCCCC[C@@H](C)O3)cc1`, the cytotoxicity call was “inactive”. On to `C[C@H]1CN([C@@H](C)CO)C(=O)Cc2cc(NC(=O)Nc3ccc(Cl)c(Cl)c3)ccc2O[C@H]1CN(C)S(=O)(=O)c1ccc(Cl)cc1`, for which the cytotoxicity call is “active”. Turning to `C[C@H]1CN([C@@H](C)CO)C(=O)c2cc(NS(=O)(=O)c3ccc(F)cc3)ccc2O[C@H]1CN(C)Cc1ccncc1`, the cytotoxicity call was “inactive”. Take `CC(C)NC(=O)N(C)C[C@@H]1OCCCC[C@H](C)Oc2ccc(NC(=O)Nc3ccc(C(F)(F)F)cc3)cc2C(=O)N([C@@H](C)CO)C[C@H]1C`: the cytotoxicity call is “inactive”. Regarding `Cc1noc(C)c1S(=O)(=O)N(C)C[C@H]1Oc2ccc(NS(=O)(=O)c3cn(C)cn3)cc2CC(=O)N([C@@H](C)CO)C[C@@H]1C`, the cytotoxicity call was “inactive”.

`Nc1nonc1/C(=N/O)N1CCCCC1`: the cytotoxicity call is “inactive”.

As for `C[C@H]1CN([C@@H](C)CO)C(=O)c2cc(NC(=O)Cn3cnnn3)ccc2O[C@@H]1CN(C)Cc1ccc(-c2ccccc2)cc1`, the cytotoxicity call is “inactive”. Consider `COc1ccc(S(=O)(=O)Nc2cccc3c2O[C@H](CN(C)S(=O)(=O)c2cn(C)cn2)[C@@H](C)CN([C@@H](C)CO)C3=O)cc1`, for which the cytotoxicity call is “inactive”. As for `COc1ccc(CN(C)C[C@@H]2Oc3ccc(NC(=O)Nc4ccc(C(F)(F)F)cc4)cc3C(=O)N([C@@H](C)CO)C[C@H]2C)cc1`, the cytotoxicity call was “active”. On to `Cc1cc(-c2cccs2)cc(C)n1`, for which the cytotoxicity call was “inactive”.

Consider `C[C@@H]1CN([C@@H](C)CO)C(=O)c2c(c3ccccc3n2C)-c2ccccc2CO[C@@H]1CN(C)C(=O)[C@H](C)c1ccccc1`, for which the cytotoxicity call is “inactive”.

On to `C[C@@H]1CN([C@@H](C)CO)C(=O)c2c(c3ccccc3n2C)-c2ccccc2CO[C@H]1CN(C)C(=O)Nc1cccc(Cl)c1Cl`, for which the cytotoxicity call is “inactive”. `COc1ccc(NC(=O)N(C)C[C@@H]2Oc3ccc(NS(=O)(=O)c4c(C)noc4C)cc3CC(=O)N([C@@H](C)CO)C[C@H]2C)cc1`: the cytotoxicity call was “inactive”.

Consider `C[C@@H]1CN([C@@H](C)CO)C(=O)c2cc(NC(=O)Nc3ccc(C(F)(F)F)cc3)ccc2O[C@@H](C)CCCCO[C@H]1CN(C)S(=O)(=O)c1cn(C)cn1`, for which the cytotoxicity call is “inactive”. As for `C[C@H]1CN([C@@H](C)CO)S(=O)(=O)c2ccc(C#CC(C)(C)O)cc2O[C@H]1CN(C)C(=O)C1CCCCC1`, the cytotoxicity call was “inactive”. On to `C[C@@H]1CCCCO[C@H](CN(C)C(=O)Nc2cccc3ccccc23)[C@@H](C)CN([C@@H](C)CO)C(=O)c2cc(NC(=O)Nc3ccc(C(F)(F)F)cc3)ccc2O1`, for which the cytotoxicity call was “inactive”. Consider `Cc1ccc(S(=O)(=O)Nc2ccc3c(c2)C(=O)N([C@H](C)CO)C[C@H](C)[C@@H](CN(C)Cc2ccc(C(F)(F)F)cc2)OCCCC[C@H](C)O3)cc1`, for which the cytotoxicity call was “inactive”. Next, `O=C1N(Cc2ccccc2)Cc2ccccc2[C@H]2OC(c3ccc(OCCCO)cc3)=N[C@@]12CCS(=O)(=O)c1ccccc1`: “inactive”.

As for `C[C@H]1CN([C@@H](C)CO)C(=O)c2cc(NC(=O)Nc3ccc(C(F)(F)F)cc3)ccc2O[C@@H]1CN(C)Cc1ccc(Cl)c(Cl)c1`, the cytotoxicity call is “inactive”. As for `Cc1ccc(S(=O)(=O)Nc2ccc3c(c2)C(=O)N([C@H](C)CO)C[C@H](C)[C@@H](CN(C)S(=O)(=O)c2ccc(F)cc2)OCCCC[C@H](C)O3)cc1`, the cytotoxicity call was “active”. With `C[C@@H]1CN([C@H](C)CO)C(=O)c2cc(NC(=O)NC3CCCCC3)ccc2O[C@H]1CN(C)C(=O)Nc1cccc2ccccc12`, the cytotoxicity call is “inactive”. As to `C[C@@H]1CCCCO[C@H](CN(C)C(=O)Cc2ccccc2)[C@@H](C)CN([C@H](C)CO)C(=O)c2cc(NC(=O)Nc3ccc(C(F)(F)F)cc3)ccc2O1`, the cytotoxicity call is “inactive”. For the compound `C[C@H](CO)N1C[C@H](C)[C@@H](CN(C)Cc2ccc(Oc3ccccc3)cc2)Oc2ccc(NC(=O)C3CCCCC3)cc2CC1=O`, the cytotoxicity call was “inactive”. Take `C[C@H]1CN([C@@H](C)CO)C(=O)Cc2cc(NC(=O)Nc3ccc(C(F)(F)F)cc3)ccc2O[C@H]1CN(C)Cc1ccc(Oc2ccccc2)cc1`: the cytotoxicity call is “active”. For the compound `O=C(O)[C@]1(O)C[C@@H](O)[C@@H](O)[C@H](O)C1`, the cytotoxicity call is “inactive”.

For the compound `C[C@H]1CCCCO[C@H](CN(C)Cc2ccc(Cl)c(Cl)c2)[C@@H](C)CN([C@@H](C)CO)C(=O)c2cc(NC(=O)CCC(F)(F)F)ccc2O1`, the cytotoxicity call was “inactive”. `CC(C)NC(=N)NC(=N)Nc1ccc(Cl)cc1.Cl`: the cytotoxicity call is “inactive”. Regarding `C[C@H](CO)N1C[C@H](C)[C@H](CN(C)C(=O)Nc2ccc(F)cc2)Oc2ccc(NC(=O)Cn3cnnn3)cc2C1=O`, the cytotoxicity call was “inactive”. In the case of `COCC(=O)N(C)C[C@H]1Oc2cc(C#CCN(C)C)ccc2S(=O)(=O)N([C@H](C)CO)C[C@H]1C`, the cytotoxicity call was “inactive”. Turning to `C[C@@H]1CN([C@@H](C)CO)C(=O)Cc2cc(NS(C)(=O)=O)ccc2O[C@H]1CN(C)S(=O)(=O)c1ccc(F)cc1`, the cytotoxicity call was “inactive”.

In the case of `COc1ccc2c(c1)C(=O)C(=O)N2`, the cytotoxicity call is “inactive”. `C[C@H]1CN([C@@H](C)CO)C(=O)Cc2cc(NC(=O)Nc3cccc4ccccc34)ccc2O[C@H]1CN(C)CC1CCCCC1`: the cytotoxicity call was “active”. As to `CN1CCN(C(=O)C[C@H]2CC[C@@H]3[C@H](COC[C@@H](O)CN3S(=O)(=O)c3cccc(F)c3)O2)CC1`, the cytotoxicity call is “inactive”. In the case of `CCc1nnc(SCC(=O)O)n1N`, the cytotoxicity call is “inactive”. In the case of `C[C@@H]1CCCCO[C@@H](CN(C)C(=O)Nc2cccc3ccccc23)[C@@H](C)CN([C@H](C)CO)C(=O)c2cc(NC(=O)Nc3ccc(C(F)(F)F)cc3)ccc2O1`, the cytotoxicity call is “active”. For `C[C@@H]1CCCCO[C@H](CN(C)CC2CCCCC2)[C@H](C)CN([C@@H](C)CO)C(=O)c2cc(NC(=O)Nc3ccc(F)cc3)ccc2O1`, the cytotoxicity call is “inactive”. In the case of `C[C@@H]1CCCCO[C@H](CN(C)C(=O)Nc2cccc3ccccc23)[C@@H](C)CN([C@H](C)CO)C(=O)c2cc(NS(=O)(=O)c3ccc(Cl)cc3)ccc2O1`, the cytotoxicity call is “active”. In the case of `COc1ccc(S(=O)(=O)Nc2ccc3c(c2)C(=O)N([C@@H](C)CO)C[C@@H](C)[C@@H](CN(C)Cc2ccc(Cl)c(Cl)c2)O3)cc1`, the cytotoxicity call is “active”.

Regarding `O=C(CN1CCOCC1)NCC[C@@H]1CC[C@H](NC(=O)c2ccc3c(c2)OCO3)[C@@H](CO)O1`, the cytotoxicity call is “inactive”. `C=CC[C@H](CC(=O)N(CCO)Cc1ccccc1)C(=O)N[C@@H](COC(=O)[C@@H](CC=C)CC(=O)OC(C)(C)C)Cc1c[nH]c2ccccc12`: the cytotoxicity call was “inactive”. With `C[C@@H]1CN([C@@H](C)CO)C(=O)c2cc(NS(=O)(=O)c3ccccc3)ccc2O[C@@H](C)CCCCO[C@@H]1CN(C)C(=O)Nc1ccc(C(F)(F)F)cc1`, the cytotoxicity call was “active”. Under `Cc1noc(C)c1S(=O)(=O)Nc1ccc2c(c1)CC(=O)N([C@H](C)CO)C[C@H](C)[C@@H](CN(C)Cc1ccc(-c3ccccc3)cc1)O2` stands “active”; under `C[C@H](CO)N1C[C@H](C)[C@@H](CN(C)Cc2ccc(Oc3ccccc3)cc2)Oc2ccc(NS(=O)(=O)c3ccccc3)cc2C1=O`, “inactive”.
